According to PubChem BioAssay AID2227 (Johns Hopkins Ion Channel Center, 2009):
About 1,300 (0.42%) of roughly 310,000 compounds were called active.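 Rule for the calls: active = B-score of calcium response area above 5 SD of library B-scores, with initial fluorescence ratio within 5 SD of library; inactive = the rest.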 Shown is part of a subset that was picked to be rich in actives.

target: Short transient receptor potential channel 4 (Mus musculus) (UniProt Q9QUQ5); experiment: TRPC4 channel potentiators under submaximal DAMGO – cell-based, mouse TRPC4beta, HEK293 mu-opioid, Fluo-4 calcium, primary screen (AID 2227); conditions: DAMGO EC20, Fluo-4 Ca2+ flux, at 10 µM; hits give high values;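 for B-score: B-score of integrated fluorescence ratio over time as area under calcium response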
Sequence (Q9QUQ5 whole entry, looked up): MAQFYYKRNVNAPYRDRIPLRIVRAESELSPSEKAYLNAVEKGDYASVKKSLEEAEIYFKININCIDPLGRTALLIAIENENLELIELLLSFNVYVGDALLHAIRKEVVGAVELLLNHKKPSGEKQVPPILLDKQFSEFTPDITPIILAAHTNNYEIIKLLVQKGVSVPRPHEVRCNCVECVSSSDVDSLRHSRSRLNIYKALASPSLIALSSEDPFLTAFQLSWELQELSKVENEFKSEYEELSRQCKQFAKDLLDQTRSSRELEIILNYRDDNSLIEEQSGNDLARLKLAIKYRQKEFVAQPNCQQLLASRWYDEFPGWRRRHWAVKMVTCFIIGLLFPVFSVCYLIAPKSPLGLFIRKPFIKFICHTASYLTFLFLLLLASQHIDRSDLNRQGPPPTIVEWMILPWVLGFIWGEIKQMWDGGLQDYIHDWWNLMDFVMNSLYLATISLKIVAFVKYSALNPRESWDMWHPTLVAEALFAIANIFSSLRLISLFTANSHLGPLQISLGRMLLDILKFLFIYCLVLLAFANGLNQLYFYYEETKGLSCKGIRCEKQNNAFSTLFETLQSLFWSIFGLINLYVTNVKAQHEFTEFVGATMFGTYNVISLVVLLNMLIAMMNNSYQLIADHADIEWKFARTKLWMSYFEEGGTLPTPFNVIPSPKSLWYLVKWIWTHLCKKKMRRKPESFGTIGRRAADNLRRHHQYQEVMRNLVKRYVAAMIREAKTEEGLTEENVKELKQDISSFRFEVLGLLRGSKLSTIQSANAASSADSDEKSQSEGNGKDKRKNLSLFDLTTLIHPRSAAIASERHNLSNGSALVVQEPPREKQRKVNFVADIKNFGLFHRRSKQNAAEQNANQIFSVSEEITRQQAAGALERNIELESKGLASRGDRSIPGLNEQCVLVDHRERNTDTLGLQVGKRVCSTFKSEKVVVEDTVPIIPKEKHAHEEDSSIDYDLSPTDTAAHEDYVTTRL

SMILES | B-score
Cc1ccc2c(c1)=C/C(=C\c1c(O)[nH]c(=O)[nH]c1=O)C(=O)N=2 | inactive
O=c1c2ccccc2nc(-c2ccco2)n1-c1ccc(Br)cn1 | inactive
O=c1c2ccccc2nc(-c2ccccc2)n1-c1ccccn1 | inactive
O=c1[nH]c(=S)n(C2CC2)c(O)c1/C=N/N1CCOCC1 | inactive
COC(=O)C1=C(c2cc3ccccc3s2)C[C@@H]2CC[C@H]1N2C(=O)NCCO | inactive
CNC(=O)O/N=C(\N)Cc1csc2ccccc12 | inactive
O=C(Cn1c(=O)n(CC2CS2)c2ccccc21)N1CCCCC1 (stereo not given) | inactive
Cc1cc2ccccn2c1C(C[N+](=O)[O-])c1c(F)cccc1Cl (stereo not given) | inactive
COc1ccccc1C1=NCc2nnc(CSC)n2-c2ccc(Cl)cc21 | inactive
CC(=NCc1ccc2c(c1)OCO2)c1c(O)[nH]c(=O)[nH]c1=O | inactive
CN(C)C(=O)Oc1ccc2c(c1)O/C(=C\c1ccccc1)C2=O | inactive
Cc1ccc(-c2nc3ccccc3c(=O)n2-c2ccc(Br)cn2)cc1 | 12 (active)
O=C(Cc1ccccc1[N+](=O)[O-])N1CCN(Cc2ccc3c(c2)OCO3)CC1 | inactive
CCN1CC2C3CCC(C)(O3)C2C1 (stereo not given) | 15 (active)
COC(=O)C(O)(c1ccc(NC(=O)c2ccco2)c(OC)c1)C(F)(F)F (stereo not given) | 12 (active)
Cc1ccc(N(C)C(=O)Oc2cccc3ccc(C)nc23)cc1 | inactive
CCN1CCN(Cc2cc(OC)c3c(c2)OCO3)CC1 | 11 (active)
Fc1ccc(N2CCN(Cc3ccc4c(c3)OCO4)CC2)cc1 | inactive
CCOC(=O)C(O)(c1ccc(N)c(OC)c1)C(F)(F)F (stereo not given) | inactive
CCOC(=O)C(O)(c1ccc(NC(=O)c2ccco2)c(OC)c1)C(F)(F)F (stereo not given) | inactive
